Screening results from PubChem.
This is a sample that favours compounds with a hit; in the whole collection about 11% have one here.
FLuc inh = inhibitors of firefly (Photinus pyralis) luciferase; P08659; purified P. pyralis luciferase, luminescence, biochemical; Potency, µM (top dose mostly 115 µM), most hits filed as inhibitors; 2.5% of 76,000 active; AID 1347043; also: nearly all actives have a fitted effect of over 65% in size
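Biochemical qHTS: compound (6-point titration) added to 10uM D-luciferin plus 10uM ATP in Tris acetate pH 7.5 buffer with Mg, Tween-20 and BSA, then purified enzyme at 10nM; light output imaged.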
NIH3T3 tox = kills NIH 3T3 cells. NIH 3T3 viability, CellTiter-Glo ATP luminescence, 48-72 h. Potency, µM (doses to about 96.7 µM), usual class: inhibitors. 4.3% of 94,000 active; also: nearly all actives have a fitted effect of over 55% in size
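Cells were seeded at 400 per well, treated with pin-transferred compound, and kept 48 or 72 hr at 37 °C before CellTiter-Glo addition and luminescence imaging of cellular ATP.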
hNpr1 antagonist = human Npr1 receptor antagonism. P16066. HEK293 hNpr1 GloSensor cGMP, ANP-stimulated luminescence. Potency, µM (series often up to 46.3 µM), hits mostly inhibitors. 1.6% of 76,000 active; calls by dose curve; also: nearly all actives have a fitted effect of over 60% in size
Target sequence (P16066 whole entry, looked up): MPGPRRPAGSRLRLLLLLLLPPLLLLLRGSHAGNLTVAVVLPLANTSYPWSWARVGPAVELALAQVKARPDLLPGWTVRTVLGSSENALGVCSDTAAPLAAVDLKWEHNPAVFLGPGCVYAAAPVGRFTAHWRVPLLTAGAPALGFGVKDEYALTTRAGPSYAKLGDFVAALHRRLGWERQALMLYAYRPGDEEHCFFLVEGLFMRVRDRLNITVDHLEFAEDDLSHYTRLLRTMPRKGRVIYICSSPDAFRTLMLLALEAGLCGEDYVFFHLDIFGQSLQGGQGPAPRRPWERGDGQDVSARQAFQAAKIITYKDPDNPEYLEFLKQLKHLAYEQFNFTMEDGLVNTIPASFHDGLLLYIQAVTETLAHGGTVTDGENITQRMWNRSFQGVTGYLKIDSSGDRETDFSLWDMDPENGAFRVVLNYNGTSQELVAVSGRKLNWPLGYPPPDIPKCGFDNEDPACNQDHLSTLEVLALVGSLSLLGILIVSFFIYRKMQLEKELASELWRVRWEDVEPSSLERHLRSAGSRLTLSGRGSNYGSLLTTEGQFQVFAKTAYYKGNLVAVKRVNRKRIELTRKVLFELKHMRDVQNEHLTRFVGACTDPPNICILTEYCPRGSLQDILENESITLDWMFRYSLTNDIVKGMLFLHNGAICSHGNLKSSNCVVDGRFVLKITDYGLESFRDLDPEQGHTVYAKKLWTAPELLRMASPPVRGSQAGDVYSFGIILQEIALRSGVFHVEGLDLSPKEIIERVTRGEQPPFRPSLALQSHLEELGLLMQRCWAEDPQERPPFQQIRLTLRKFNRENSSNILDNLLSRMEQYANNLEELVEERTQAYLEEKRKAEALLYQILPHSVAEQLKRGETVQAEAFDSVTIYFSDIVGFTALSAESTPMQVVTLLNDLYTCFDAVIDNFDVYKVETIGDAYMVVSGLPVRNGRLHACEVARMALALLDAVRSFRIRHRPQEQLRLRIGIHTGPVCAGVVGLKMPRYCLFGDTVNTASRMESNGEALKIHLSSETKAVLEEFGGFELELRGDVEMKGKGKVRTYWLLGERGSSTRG
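Compound pre-incubated 30 min at room temperature on GloSensor-loaded HEK293 cells stably carrying hNpr1 and the pGS-40F cGMP biosensor. Stimulation uses hNppA at 0.1 nM final; luminescence is taken at baseline and 20 min post-agonist.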
HEK cytotox = cytotoxic compounds in HEK 293 cells; Potency, µM (series often up to 115 µM), actives largely listed as inhibitors; HEK 293 viability, ATP luminescence (CellTiter-Glo), 48-72 h; AID 1345083; 6.6% of 94,000 active; also: nearly all actives have a fitted effect of over 60% in size
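Viability of HEK 293 cells, plated at 250 cells/well, was judged by cellular ATP after compound treatment for 48 or 72 hr. Luminescence was imaged 10 min after CellTiter-Glo addition at room temperature.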
Each line names hits and unclear results; the compound was inactive in the other large screens; ! = not confirmed by another sample. Unless noted, calls follow the shape of the dose curve; as a rule, active = well fitted curve in the direction sought with a large enough effect; inconclusive = small, poorly fitted or top-dose-only effect, or another doubt; inactive = no such curve, though single readings can be large; an effect the other way counts as inactive or inconclusive.

Fc1ccccc1CNc1cc(Cl)nc2ccnn12	NIH3T3 tox inconclusive, hNpr1 antagonist inconclusive, HEK cytotox 35µM
COc1ccc(-c2noc([C@@H]3C[C@H](NCc4ccc(S(C)(=O)=O)cc4)CN3C)n2)cc1	FLuc inh 45µM, hNpr1 antagonist inconclusive, HEK cytotox inconclusive
O=S(=O)(c1ccc(F)cc1)N1CCC(OC2CCN(Cc3ccccc3)CC2)CC1	NIH3T3 tox inconclusive, HEK cytotox inconclusive
COCCCNC(=O)c1cnc2n[nH]c(-c3ccccc3)c2n1	NIH3T3 tox inconclusive, HEK cytotox 100µM
CC1(c2ccccc2)N(Cc2ccccc2)C(=O)OC12CCN(Cc1ccccn1)CC2 (stereo not drawn)	NIH3T3 tox inconclusive, HEK cytotox inconclusive
c1ccc(CN2Cc3[nH]cnc3C[C@H]2c2nc(-c3ccncc3)no2)cc1	NIH3T3 tox inconclusive, HEK cytotox inconclusive
Cc1cc(Br)ccc1NC(=O)C[C@H]1NC(=O)c2ccccc2NC1=O	NIH3T3 tox 20µM, HEK cytotox inconclusive
O=C1[C@@H]2C[C@@H](CN2Cc2ccc3c(c2)OCO3)Oc2ccccc2N1Cc1ccccn1	NIH3T3 tox inconclusive, HEK cytotox 79.4µM
Cc1ccccc1CNC(=O)C1CCN(C(=O)c2ncn3c2COC(c2ccccc2)C3)CC1 (stereo not drawn)	FLuc inh 16µM
Cc1cccc(NC(=O)c2ccc3c(c2)N(C)C2CCCCN2C3=O)c1 (stereo not drawn)	FLuc inh 28µM, NIH3T3 tox inconclusive, HEK cytotox inconclusive
COCCOc1ccc2c(n1)CCN(C(=O)NCCC(C)C)C2	FLuc inh 14µM
CCOC(=O)[C@H]1C[C@]2(CCCCNC2=O)N(C(=O)COc2ccccc2)[C@H]1c1ccccc1	NIH3T3 tox inconclusive (no result: FLuc inh, hNpr1 antagonist)
Cc1ccc(-c2ccccc2CN2CCC(C(=O)NCC3CC3)CC2)cc1Cl	NIH3T3 tox inconclusive, HEK cytotox 35.5µM (no result: FLuc inh, hNpr1 antagonist)
CCOC(=O)[C@H]1[C@@H](O)C(=O)N(Cc2ccccc2)C12CCN(C(=O)CC1CCCC1)CC2	NIH3T3 tox inconclusive (no result: FLuc inh, hNpr1 antagonist)
CCOc1ccc(NC(=O)c2ccc3c(c2)N(CC)C2CCCCCN2C3=O)cc1 (stereo not drawn)	NIH3T3 tox inconclusive, HEK cytotox inconclusive
CC(C)(Oc1nn(CCN2CCOCC2)c2ccccc12)C(=O)NCc1ccccc1	HEK cytotox inconclusive
O=C(NCc1ccc(F)cc1F)C1CCN(C(=O)c2ncn3c2COC(c2ccccc2)C3)CC1 (stereo not drawn)	FLuc inh 35µM
Cc1ccc2[nH]c(=O)c(CCC(=O)N3CCCCC3)cc2c1	FLuc inh 40µM
Cc1cnc(-c2ccccc2)n1CCC1CCN(C(=O)C2(c3ccccc3)CC2)CC1	NIH3T3 tox inconclusive, HEK cytotox 35µM (no result: FLuc inh, hNpr1 antagonist)
Fc1ccc(CNc2cc3c(cn2)NCCN(Cc2ccccc2)C3)cc1	NIH3T3 tox inconclusive, HEK cytotox inconclusive
CC(C)C[C@@H]1N[C@H](C(=O)N2CCOCC2)Cc2cn(Cc3ccccn3)c3cccc1c23	NIH3T3 tox inconclusive, HEK cytotox 100µM
Cn1ncc2c(C(=O)Nc3ccc(F)cc3)cc(-c3cccc(C(F)(F)F)c3)nc21	NIH3T3 tox inconclusive (no result: FLuc inh, hNpr1 antagonist)
O=C(NC1CCCCC1)c1cn2cc(-c3ccccc3)sc2n1	NIH3T3 tox inconclusive, HEK cytotox 63µM (no result: FLuc inh, hNpr1 antagonist)
O=C(Cc1cccc(Cl)c1)NC1CCN(Cc2cccc(-c3cccs3)c2)CC1	NIH3T3 tox 11.2µM, HEK cytotox 22.4µM (no result: FLuc inh, hNpr1 antagonist)
O=C(CC1CCCCN(Cc2ccccc2)C1=O)NCc1ccc(F)cc1 (stereo not drawn)	NIH3T3 tox inconclusive, HEK cytotox inconclusive
O=C(NCC1CC1)C1CCCN1C(=O)c1cccc(-c2ccccn2)c1 (stereo not drawn)	none (no result: FLuc inh, hNpr1 antagonist)
Cc1ocnc1C(=O)N(C)CC1CCCN(CCc2ccc(Cl)cc2)C1 (stereo not drawn)	HEK cytotox inconclusive
O=c1[nH]c(C2CCCN(Cc3cccc(Cl)c3)C2)nc2ccc(F)cc12 (stereo not drawn)	NIH3T3 tox inconclusive, HEK cytotox inconclusive
CC(C)NC(=O)C1CCCN(Cc2cccc(-c3ccc(F)cc3F)c2)C1 (stereo not drawn)	NIH3T3 tox inconclusive, HEK cytotox 35.5µM (no result: FLuc inh, hNpr1 antagonist)
Cc1nc(-c2cccc(Cl)c2)n(CC(=O)Nc2ccc3c(c2)OCO3)c(=O)c1CCO	NIH3T3 tox inconclusive, HEK cytotox 40µM
Cc1ccccc1C(=O)N1CCN(C(=O)c2nc3cccnc3n(CC(C)C)c2=O)CC1	none (no result: FLuc inh, hNpr1 antagonist)
O=C(c1ccccc1F)N1CCC(C(=O)N2CCC(c3ccccc3)CC2)CC1	HEK cytotox inconclusive (no result: FLuc inh, hNpr1 antagonist)
Cc1nc2cccnc2n1CC1CCCN(S(=O)(=O)c2cc(F)cc(F)c2)C1 (stereo not drawn)	HEK cytotox inconclusive
O=C(NC1CCCC1)C1CCCN(Cc2cccc(-c3ccc(F)cc3F)c2)C1 (stereo not drawn)	NIH3T3 tox 39.8µM, HEK cytotox 39.8µM (no result: FLuc inh, hNpr1 antagonist)
COCc1cc(C[C@@H]2C[C@H](NCC3CC3)C2(C)C)no1	none
CSCCNC(=O)c1cc(Br)cn2ccnc12	FLuc inh 45µM!
CCN(CC)C(=O)CC[C@@H]1CNC(=O)[C@@H]2C[C@H](NCc3cccs3)CN12	NIH3T3 tox inconclusive
CN1c2cc(C(=O)N3CCN(c4cccc(Cl)c4)CC3)ccc2C(=O)N2CCCC21 (stereo not drawn)	HEK cytotox 79µM
CCOc1ccc(C2Cn3nnc(-c4nc(-c5ccncc5)no4)c3CO2)cc1 (stereo not drawn)	none
Cc1nn(-c2ccccc2)c(C)c1[C@@H]1C=C[C@@H](NC(=O)CC(C)(C)CC(=O)O)C1	none
COc1ccccc1-c1cnc(Nc2ccc3c(c2)OCCO3)c2c1CCO2	FLuc inh 14.1µM, hNpr1 antagonist inconclusive, HEK cytotox inconclusive
O=C(c1ccccc1F)N1CCC2(CC1)CN(Cc1ccccc1)CC2CO (stereo not drawn)	NIH3T3 tox inconclusive, HEK cytotox 79µM
Cc1noc(C)c1Cn1cc2c3c(cccc31)[C@H](CC(C)C)N[C@H](C(=O)NC1CCC1)C2	NIH3T3 tox inconclusive, HEK cytotox 39.8µM
CC(C)c1nc2c(c(-c3ccc(Cl)cc3)n1)CCN(Cc1ccc(F)cc1)CC2	NIH3T3 tox inconclusive, HEK cytotox 40µM (no result: FLuc inh, hNpr1 antagonist)
Cc1noc(C)c1CC(=O)NC1CCCc2c1[nH]c1c(Cl)cccc21 (stereo not drawn)	NIH3T3 tox 20µM, HEK cytotox inconclusive
Cc1ccc(C)c(-n2nc(-c3c(C)nc4scc(CC(=O)NC5CCCCC5)n4c3=O)cc2C)c1	NIH3T3 tox 40µM, HEK cytotox inconclusive
CCOC(=O)C1(Cc2ccccc2F)CCCN(C(=O)C2=C(C)OCCO2)C1 (stereo not drawn)	HEK cytotox inconclusive
CN(CC[C@H]1CN(C(=O)c2ccc(C(F)(F)F)cc2)CC[C@H]1CC(=O)O)c1ccccc1	NIH3T3 tox 35µM
O=C(c1cc2n(n1)CC(c1ccc(Br)cc1)OC2)N1CCOCC1 (stereo not drawn)	NIH3T3 tox 40µM, HEK cytotox 28µM
